# According to the supplement of paper PMC8728848:
# About 410 targets per protein were measured; listed, in parts, are those with the strongest signals and a random draw of the rest.
# B1: CVN-E41G (protein)
# chain: MHHHHHHENLYFQSGNFSQACYNSAIQGSVLTSTCIRTNGGYNTSSIDLNSVIGNVDGSLKWQGSNFIETCRNTQLAGSSELAAECKTRAQQFVSTKINLDDHIAAIDGTLKYE
# Assays:
# Assay in all cases: glycan array binding signal (z-score within array); higher = stronger binding
# Settings in all cases: glycan notation: IUPAC condensed, linker removed; mutation: E41G
# Gal4S6S(b1-4)GlcNAc = biological target: Gal4S6S(b1-4)GlcNAc
# In short: (§1)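 The Consortium for Functional Glycomics database supplied 3228 glycan arrays, of which those lacking an available protein sequence were dropped. The binding signal, a within-array Z-score, was averaged across arrays of the same protein sequence and across linkers. Negative scores can be read as non-binding.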
# Gal6S(b1-4)Glc = biological target: Gal6S(b1-4)Glc
# In short: as §1
# [1] = biological target: GalNAc(b1-3)Gal(a1-4)Gal(b1-4)GlcNAc
# In short: as §1
# [2] = biological target: GlcNAc(b1-2)[GlcNAc(b1-4)]Man(a1-3)[GlcNAc(b1-4)][GlcNAc(b1-2)Man(a1-6)]Man(b1-4)GlcNAc(b1-4)GlcNAc
# In short: as §1
# [3] = biological target: GlcNAc(b1-2)[GlcNAc(b1-6)]Man(a1-6)[GlcNAc(b1-2)Man(a1-3)]Man(b1-4)GlcNAc(b1-4)GlcNAc
# In short: as §1
# [4] = biological target: GlcNAc(b1-3)Gal(b1-4)GlcNAc(b1-2)Man(a1-3)[GlcNAc(b1-3)Gal(b1-4)GlcNAc(b1-2)Man(a1-6)]Man(b1-4)GlcNAc(b1-4)GlcNAc
# In short: as §1
# [5] = biological target: GlcNAc(b1-3)Gal(b1-4)GlcNAc(b1-3)Gal(b1-4)GlcNAc(b1-3)Gal(b1-4)GlcNAc(b1-3)Gal(b1-4)GlcNAc(b1-2)[GlcNAc(b1-3)Gal(b1-4)GlcNAc(b1-3)Gal(b1-4)GlcNAc(b1-3)Gal(b1-4)GlcNAc(b1-3)Gal(b1-4)GlcNAc(b1-6)]Man(a1-6)[GlcNAc(b1-3)Gal(b1-4)GlcNAc(b1-3)Gal(b1-4)GlcNAc(b1-3)Gal(b1-4)GlcNAc(b1-3)Gal(b1-4)GlcNAc(b1-2)Man(a1-3)]Man(b1-4)GlcNAc(b1-4)[Fuc(a1-6)]GlcNAc
# In short: as §1
# [6] = biological target: GlcNAc(b1-6)Gal(b1-4)GlcNAc
# In short: as §1
# Kdn(a2-3)Gal(b1-4)GlcNAc = biological target: Kdn(a2-3)Gal(b1-4)GlcNAc
# In short: as §1
# [7] = biological target: Man(a1-2)Man(a1-2)Man(a1-3)Man
# In short: as §1
# [8] = biological target: Man(a1-2)Man(a1-2)Man(a1-6)[Man(a1-3)]Man
# In short: as §1
# Man(a1-2)Man(a1-3)Man = biological target: Man(a1-2)Man(a1-3)Man
# In short: as §1
# [9] = biological target: Man(a1-2)Man(a1-3)[Man(a1-2)Man(a1-6)]Man
# In short: as §1
# [10] = biological target: Man(a1-2)Man(a1-3)[Man(a1-2)Man(a1-6)]Man(a1-6)[Man(a1-2)Man(a1-2)Man(a1-3)]Man
# In short: as §1
# [11] = biological target: Man(a1-2)Man(a1-3)[Man(a1-6)]Man(a1-6)[Man(a1-2)Man(a1-3)]Man(b1-4)GlcNAc(b1-4)GlcNAc
# In short: as §1
# [12] = biological target: Man(a1-2)Man(a1-6)[Man(a1-3)]Man(a1-6)[Man(a1-2)Man(a1-2)Man(a1-3)]Man
# In short: as §1
# [13] = biological target: Man(a1-2)Man(a1-6)[Man(a1-3)]Man(a1-6)[Man(a1-2)Man(a1-2)Man(a1-3)]Man(b1-4)GlcNAc(b1-4)GlcNAc
# In short: as §1
# [14] = biological target: Man(a1-3)[Man(a1-6)]Man(a1-6)[Man(a1-2)Man(a1-3)]Man(b1-4)GlcNAc(b1-4)GlcNAc
# In short: as §1
# [15] = biological target: Neu5Ac(a2-3)Gal(b1-3)GalNAc(b1-4)Gal(b1-4)Glc
# In short: as §1
# [16] = biological target: Neu5Ac(a2-3)Gal(b1-3)GlcNAc6S
# In short: as §1
# [17] = biological target: Neu5Ac(a2-3)Gal(b1-4)GlcNAc(b1-3)Gal(b1-4)GlcNAc(b1-3)[Neu5Ac(a2-3)Gal(b1-4)GlcNAc(b1-3)Gal(b1-4)GlcNAc(b1-6)]GalNAc
# In short: as §1
# Neu5Ac(a2-6)Gal = biological target: Neu5Ac(a2-6)Gal
# In short: as §1
# [18] = biological target: Neu5Ac(a2-6)Gal(b1-4)GlcNAc(b1-2)[Neu5Ac(a2-6)Gal(b1-4)GlcNAc(b1-6)]Man(a1-6)[Neu5Ac(a2-6)Gal(b1-4)GlcNAc(b1-2)Man(a1-3)][GlcNAc(b1-4)]Man(b1-4)GlcNAc(b1-4)GlcNAc
# In short: as §1
# [19] = biological target: Neu5Ac(a2-6)Gal(b1-4)GlcNAc(b1-3)Gal(b1-4)GlcNAc(b1-3)Gal(b1-4)GlcNAc(b1-2)Man(a1-3)[Neu5Ac(a2-6)Gal(b1-4)GlcNAc(b1-3)Gal(b1-4)GlcNAc(b1-3)Gal(b1-4)GlcNAc(b1-2)Man(a1-6)]GalNAc
# In short: as §1
# [20] = biological target: Neu5Ac(a2-6)Gal(b1-4)GlcNAc(b1-6)[Gal(b1-3)GlcNAc(b1-3)]Gal(b1-4)Glc
# In short: as §1
# [21] = biological target: Neu5Ac(a2-8)Neu5Ac(a2-8)Neu5Ac(a2-3)Gal(b1-4)Glc
# In short: as §1
# [22] = biological target: Neu5Gc(b2-6)Gal(b1-4)GlcNAc
# In short: as §1
binder,measurement,setting,value
B1,glycan array binding signal (z-score),Gal4S6S(b1-4)GlcNAc,-0.19
same,glycan array binding signal (z-score),Gal6S(b1-4)Glc,-0.138
same,glycan array binding signal (z-score),[1],-0.154
same,glycan array binding signal (z-score),[2],-0.148
same,glycan array binding signal (z-score),[3],-0.145
same,glycan array binding signal (z-score),[4],-0.152
same,glycan array binding signal (z-score),[5],-0.123
same,glycan array binding signal (z-score),[6],-0.121
same,glycan array binding signal (z-score),Kdn(a2-3)Gal(b1-4)GlcNAc,-0.154
same,glycan array binding signal (z-score),[7],7.32
same,glycan array binding signal (z-score),[8],9.78
same,glycan array binding signal (z-score),Man(a1-2)Man(a1-3)Man,5.5
same,glycan array binding signal (z-score),[9],8.72
same,glycan array binding signal (z-score),[10],11
same,glycan array binding signal (z-score),[11],6.59
same,glycan array binding signal (z-score),[12],8.16
same,glycan array binding signal (z-score),[13],8.78
same,glycan array binding signal (z-score),[14],4
same,glycan array binding signal (z-score),[15],-0.111
same,glycan array binding signal (z-score),[16],-0.165
same,glycan array binding signal (z-score),[17],-0.126
same,glycan array binding signal (z-score),Neu5Ac(a2-6)Gal,-0.168
same,glycan array binding signal (z-score),[18],-0.139
same,glycan array binding signal (z-score),[19],-0.112
same,glycan array binding signal (z-score),[20],-0.167
same,glycan array binding signal (z-score),[21],-0.173
same,glycan array binding signal (z-score),[22],-0.155
